Reference: PMC13494018
Values without a mark were called inactive. How the calls were made is not given here.

B1: d8r1_design_ppi_502_dldesign_0_cycle0_af2pred (protein)
chain: SFEEEKKKADEYMTKAAELAPPELKPAVQNMRDGILKAFEVSPKSALNLAKSALRWVKKHGSEEAAKEMEKALEHLEKAAE
B2: d8r1_design_ppi_43_dldesign_0_cycle0_af2pred (protein)
chain: MEALERASRVLAEAARLAMKNPAYAPAFAEVAAAYRETIAAYKESPEAAKEAAERLEKLAAERIAAAKAAL
B3: d8r1_design_ppi_442_dldesign_0_cycle1_af2pred (protein)
chain: DAAAVAAIAAAAAEAAGLYVRGRAASSKDPAEAKKYYAEADALVAAMLAAGAATSPAVAAAAAAAAATVAATRAALDAIKA
B4: d8r1_design_ppi_786_dldesign_0_cycle1_af2pred (protein)
chain: SEEKEKLKKLAEKARAGAEAAKADPSKAAEYGKEAYELAKEALPESIAELFKKAVEKNPVSGLAFLAAYAKYKAES
B5: d8r1_design_ppi_1247_dldesign_0_cycle0_af2pred (protein)
chain: SSDKENSKLIREAMKVIGETLAAARAAVAAGDLEAARAAVAEGVARLEEMAEKSKDEATRETLLRMAEALRAQGAKILA
B6: d8r1_design_ppi_493_dldesign_0_cycle1_af2pred (protein)
chain: SDARIAGAVAIMRLGAADADAATGAALREVGAAFAVSPEAGVAKAAELAAALAAARTPAAAAAGAARLAAATALGVAIAAAGA
B7: d8r1_design_ppi_820_dldesign_0_cycle1_af2pred (protein)
chain: AAEAQALLQTFEANVEGAKMMGEASSLPALVRYHAITKTSATLAARAKELGLEEAAAQIEARGKELAAEAKAGLEKELAA
B8: d8r1_design_ppi_705_dldesign_0_cycle1_af2pred (protein)
chain: MSKLTQAMLHYGRALAAAVALADDPEAAGKAVSAEMAEAAKVAAAGSPEVQKQALEAGEIIVEQIKKVNPEVGAKAAEAVKTTLAKL
B9: d8r1_design_ppi_282_dldesign_0_cycle1_af2pred (protein)
chain: STDEELAAKAAALANLNKALAIATKFDPSVLADFKKIASLILDPNKKEEAVKLLNEKAKEAEAKDPAAGAALKAAAEEAKKI
B10: d8r1_design_ppi_198_dldesign_0_cycle1_af2pred (protein)
chain: AAAALQAAAAAAAARLEKLAEEAAADPRLAPAAAAARAAAAQARANPAIAAQLAANTEAFVATYRAAVEEK
B11: d8r1_design_ppi_1486_dldesign_0_cycle1_af2pred (protein)
chain: MKELEEAKKEAEKAREELLKAAKEAAKVDPTVATGANNAAEGAKVLIESGSLGAARAGKAIAEAALKKAQAVLDAAQKA
B12: d8r1_design_ppi_257_dldesign_0_cycle1_af2pred (protein)
chain: DEKDTATAEALGAISRAIAAAKALAATGDPEEAARLAEAARAAIAEALELAKKTTPSSQAAIEVAAARARAALDAALAKQAARAAA
B13: d8r1_design_ppi_487_dldesign_0_cycle0_af2pred (protein)
chain: AAAEAAKAALAAEGERLLEEAERNLKIAKEGNGEEAAKASRNTLLNLAELTKLADEAAAADPAAGKVGAELLARLREILREIEAVNLA
B14: d8r1_design_ppi_991_dldesign_0_cycle1_af2pred (protein)
chain: AEAARTAAIAKSIAGLAKLAEKAKDDKSVVRAAATAAAAAAAKDAALGKAAAERLKAAAEATPEEAIATLKAVAAEIAAAAAA
B15: d8r1_design_ppi_1356_dldesign_0_cycle0_af2pred (protein)
chain: SAELIAQTARAGAVMLAAGIAGTPEAAANAAAGTSLLLKAKAESTGSEELKALAERAAAAAATLKADPAAGRAALAALRDELEKLAK
B16: d8r1_design_ppi_568_dldesign_0_cycle0_af2pred (protein)
chain: AGEALNLAARGLIAAGEAGDAEAAAQAAALLAKATAALAAGDEAAAKAYAAEAAAVADPEKAPEAEAVKAAAAA
B17: d8r1_design_ppi_1191_dldesign_0_cycle1_af2pred (protein)
chain: AKAELKKKAEEYEKLYNAAKAALDVALADPSFSKSAKKAIAQAQVDAAKKALEAAKAYDPSQAPYWQAKLDAAQAALDAI
B18: d8r1_design_ppi_750_dldesign_0_cycle1_af2pred (protein)
chain: SRLEEARAIAERAAAEAAAAGNVAEAVAIAQRGAAEVVRTLSPEPVEAKAEVLAHHAELAQAVIDALTAAE
B19: d8r1_design_ppi_286_dldesign_0_cycle0_af2pred (protein)
chain: SNEENAENLRLAGRAIEGVAESASAKQTADHLNNVATAAAKIDAETGKKLKAIGEEVLKTGDAKEGGEKAKKVLEEAAEKFK

Target: PDL1, Q9NZQ7
Sequence (Q9NZQ7 whole entry): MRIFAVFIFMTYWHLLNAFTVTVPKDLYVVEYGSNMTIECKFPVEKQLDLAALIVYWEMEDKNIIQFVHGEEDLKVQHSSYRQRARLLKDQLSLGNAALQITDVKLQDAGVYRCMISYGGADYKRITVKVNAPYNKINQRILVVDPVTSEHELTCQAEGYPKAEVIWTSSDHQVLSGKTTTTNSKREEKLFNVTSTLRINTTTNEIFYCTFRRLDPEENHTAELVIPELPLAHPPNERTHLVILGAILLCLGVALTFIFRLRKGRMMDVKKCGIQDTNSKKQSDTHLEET

Binder	binding in a display sort
B1	not found
B2	not found
B3	not found
B4	not found
B5	not found
B6	not found
B7	not found
B8	not found
B9	not found
B10	not found
B11	not found
B12	not found
B13	not found
B14	not found
B15	not found
B16	not found
B17	not found
B18	not found
B19	not found
